# Test results: PubChem BioAssay (NCATS)
# Where “and” joins values, the source holds several entries; their conditions need not be identical. Equal entries are not always repeated. Records with an inconclusive call do not appear. Entries that show only a call come without a potency. Calls of active or inactive are those of the source. Unless noted, calls follow the shape of the dose curve; as a rule, active = well fitted curve in the direction sought with a large enough effect; inconclusive = small, poorly fitted or top-dose-only effect, or another doubt; inactive = no such curve, though single readings can be large; an effect the other way counts as inactive or inconclusive. Peptide text beside a SMILES is read from it.
# Key:
# [1] = High-throughput drug toxicity screening in the BPDCN cell line Cal-1 (AID 1224825; call rule not given here); details: Cal-1 BPDCN cell viability, qHTS; at 45.8 µM (top of the series) unless noted
# Procedure, shortened: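 500 Cal-1 cells/well, RPMI + glutamine + 10% FBS (phenol red-free); cpd added by pin tool; 48 h, 37C, 5% CO2; CTG 15 min RT, lumi read. Normalised: DMSO 100%, bortezomib 9.2 uM 0%.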
# [2] = qHTS assay for measurement of the activity of small molecule inhibitors on Zika virus induced Caspase-3 activity in human iPSC derived neural progenitor cells (hNPCs) (AID 1224857); also: nearly all actives have a fitted effect of over 65% in size; also: potency is read from the fitted curve at half-maximal effect
# Procedure, shortened: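 Zika virus (2 FFU/cell) infection of human iPSC-derived NPCs, 6 h, following 1 h compound preincubation. Read-out: Caspase-Glo 3/7 luminescence.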
# [3] = qHTS assay for measurement of the activity of small molecule inhibitors on Zika virus induced Caspase-3 activity in human astrocytoma cells (AID 1224859); also: potency is read from the fitted curve at half-maximal effect
# Procedure, shortened: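 Caspase activation in ZIKV-infected SNB-19 cells (2 FFU/cell, 6 h) measured by Caspase-Glo 3/7 luminescence after 30 min RT; compound pre-incubated 1 h; normalised to uninfected and infected controls.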
# [4] = qHTS Screen of the MIPE 4.0 Collection Against Ewings Sarcoma (RDES) (AID 1259252); also: nearly all actives have a fitted effect of over 35% in size; also: potency is read from the fitted curve at half-maximal effect
# Procedure, shortened: (§1)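 After a 4 h attachment period in RPMI/5% FBS, cells were pin-dosed with test compounds; DMSO served as negative and 9.2 uM bortezomib (final) as positive control. Luminescent CellTiter-Glo signal at 48 h defined viability.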
# [5] = qHTS Screen of the MIPE 4.0 Collection Against Ewings Sarcoma (EW8) (AID 1259255); also: nearly all actives have a fitted effect of over 35% in size; also: potency is read from the fitted curve at half-maximal effect
# Procedure, shortened: as §1
# [6] = qHTS Screen of the MIPE 4.0 Collection Against Ewings Sarcoma (TC32) (AID 1259256); also: nearly all actives have a fitted effect of over 45% in size; also: potency is read from the fitted curve at half-maximal effect
# Procedure, shortened: as §1
# [7] = qHTS assay to identify small molecule inhibitors of chordoma cells - UCH-1 (AID 1259355); also: nearly all actives have a fitted effect of over 55% in size; also: potency is read from the fitted curve at half-maximal effect
# Procedure, shortened: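 Seed 800 cells per well; incubate overnight at 37 C, 5% CO2. Add test compounds (15 concentrations), then the auranofin–topoisomerase-agent combination. Incubate 48hr, add CellTiter-Glo, wait 30min, read luminescence.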
# [8] = qHTS assay to identify small molecule inhibitors of chordoma cells - UCH-2 (AID 1259356)
# [9] = qHTS Screen of the MIPE 4.0 Collection Against Ewings Sarcoma (TC71) (AID 1259253); also: nearly all actives have a fitted effect of over 40% in size; also: potency is read from the fitted curve at half-maximal effect
# Procedure, shortened: as §1
# [10] = Identifying Small Molecule Inhibitors of Pancreatic Cancer Stem Cells (A2780, Spheroid) (AID 1259357); details: Potency: A2780 spheroid viability;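 also: spheroids pre-formed over 14 days in stem cell medium on hydrogel; compound exposure lasted 48 h before the ATP luminescence read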
# Procedure, shortened: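 After a 4 h attachment period, compounds were pinned into wells and cultures held 48 h under standard incubator conditions. Viability was then measured as CellTiter-Glo luminescence following 10 min at room temperature.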
SMILES,viability (% of control) [1],Potency [2],Potency [3],Potency [4],Potency [5],Potency [6],Potency [7],Potency [8],Potency [9],Potency [10]
Cc1ccc(Nc2nccc(N(C)c3ccc4c(C)n(C)nc4c3)n2)cc1S(N)(=O)=O,62.5%,inactive,inactive,11.8 µM (active),inactive,inactive,–,–,–,–
CC(C)c1nc(CN(C)C(=O)N[C@H](C(=O)N[C@@H](Cc2ccccc2)C[C@H](O)[C@H](Cc2ccccc2)NC(=O)OCc2cncs2)C(C)C)cs1,94.9%,inactive,inactive,inactive,16.6 µM (active),14.8 µM (active),–,–,–,–
CCOC(=O)C1=C[C@@H](OC(CC)CC)[C@H](NC(C)=O)[C@@H](N)C1,106%,inactive,inactive,inactive,inactive,–,inactive,inactive,–,–
OC(CN1CCN(c2cccc(Cl)c2)CC1)C(c1ccccc1)c1ccccc1 (stereo not given),88.8%,inactive,inactive,inactive,–,16.6 µM (active),–,–,–,–
CNC[C@H](O)c1ccc(O)c(O)c1,79.5% [at 92.2 µM],inactive,inactive,42.9 µM (active),–,–,–,inactive,–,–
Cc1ccc(S(=O)(=O)NC(=O)NN2CC3CCCC3C2)cc1 (stereo not given),35.2%,inactive,inactive,18.7 µM (active),–,–,–,inactive,–,–
Cc1cccc(CN2CCN(C(c3ccccc3)c3ccc(Cl)cc3)CC2)c1 (stereo not given),94%,inactive,inactive,20.9 µM (active),–,13.2 µM (active),–,inactive,–,–
CCCCN(CCCC)CCC(O)c1cc2c(Cl)cc(Cl)cc2c2cc(C(F)(F)F)ccc12 (stereo not given),64.8%,inactive,inactive,inactive,inactive,–,–,inactive,–,–
CC1Cc2ccccc2N1NC(=O)c1ccc(Cl)c(S(N)(=O)=O)c1 (stereo not given),104%,inactive,inactive,–,–,–,–,inactive,–,–
CN(C)c1ccc(O)c2c1C[C@H]1C[C@H]3[C@H](N(C)C)C(=O)C(C(N)=O)=C(O)[C@@]3(O)C(=O)C1=C2O,80%,inactive,inactive,–,–,–,–,inactive,–,–
Cc1cc(O)c2c(c1)C(=O)c1cc(O)cc(O)c1C2=O,109%,9.35 µM (active) and 2.51 µM (active),9.35 µM (active),–,inactive,inactive,–,–,–,–
CN(C)[C@@H](CCOc1cccc2ccccc12)c1ccccc1,78.2%,inactive,inactive,–,–,26.4 µM (active),–,–,26.4 µM (active),–
O=C1c2ccccc2-c2n[nH]c3cccc1c23,3.95%,inactive,inactive,–,–,18.7 µM (active),inactive,inactive,–,–
CC(S)C(=O)NCC(=O)O (stereo not given),100%,inactive,inactive,–,inactive,–,inactive,inactive,–,–
Nc1cc(C(Cl)=C(Cl)Cl)c(S(N)(=O)=O)cc1S(N)(=O)=O,106%,inactive,inactive,–,inactive,–,–,inactive,–,–
Clc1ccc(C(Cn2ccnc2)OCc2c(Cl)cccc2Cl)c(Cl)c1 (stereo not given),63.4%,inactive,inactive,–,–,–,–,inactive,–,–
Cc1c(OCC(F)(F)F)ccnc1CS(=O)c1nc2ccccc2[nH]1 (stereo not given),100%,inactive,inactive,–,–,–,inactive,inactive,–,–
CCN(CCO)CCCC(C)Nc1ccnc2cc(Cl)ccc12 (stereo not given),8.28%,inactive,inactive,–,–,23.5 µM (active),inactive,inactive,–,–
Cc1c(C(=O)NN2CCCCC2)nn(-c2ccc(Cl)cc2Cl)c1-c1ccc(Cl)cc1,13.1%,inactive,inactive,–,26.4 µM (active),26.4 µM (active),–,inactive,23.5 µM (active),–
COC(=O)[C@H](Cc1ccccc1)NC(=O)[C@@H](N)CC(=O)O (H-Asp-Phe-OMe),114%,inactive,inactive,–,–,–,–,inactive,–,–
C=C(c1ccc(C(=O)O)cc1)c1cc2c(cc1C)C(C)(C)CCC2(C)C,89.3%,inactive,inactive,–,–,inactive,inactive,inactive,inactive,–
Nc1nc(OCc2ccccc2)c2[nH]cnc2n1,39.4%,inactive,inactive,–,26.4 µM (active),–,–,–,–,–
Cc1ccc(C)c(OCCCC(C)(C)C(=O)O)c1,51%,inactive,inactive,–,–,–,–,inactive,–,–
CC[C@]1(O)C[C@H]2CN(CCc3c([nH]c4ccccc34)[C@@](C(=O)OC)(c3cc4c(cc3OC)N(C=O)[C@H]3[C@@](O)(C(=O)OC)[C@H](OC(C)=O)[C@]5(CC)C=CCN6CC[C@]43[C@@H]65)C2)C1,10.9%,inactive,inactive,–,–,inactive,0.224 µM (active),inactive,–,–
CCC1=C(C)CN(C(=O)NCCc2ccc(S(=O)(=O)NC(=O)NC3CCC(C)CC3)cc2)C1=O (stereo not given),118%,inactive,inactive,–,inactive,inactive,–,inactive,–,–
CN(C)CCCC1(c2ccc(F)cc2)OCc2cc(C#N)ccc21 (stereo not given),99.6%,inactive,inactive,–,inactive,16.6 µM (active),–,–,–,–
Cc1cccc(-c2[nH]ncc2-c2ccc3ncccc3n2)n1,106%,inactive,inactive,–,inactive,inactive,–,–,–,inactive
